Reference: the supplement of paper PMC6555819

Assays:
Experiment in all cases: PBM binding z-score (relative to random genomic background probes); higher = stronger binding; sequences stand for … in GC…GCGATTGACAGCGTAGAATGAAGG
[1] = test system: FXR:RXRa (NR concentration 270 nM, RXRa partner concentration 90 nM)
Outline: (§1)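 On custom Agilent 4×180K arrays, double-stranded probes with 34-nt variable regions carried direct-repeat seeds, single-nucleotide variants, half-site ablations or random human genomic background. Ligand-free nuclear receptor dimers were applied for 1 h, and binding was read with antibodies against each partner (one per run). Binding z-scores come from regression-normalized fluorescence, with the random background probes as reference.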

[2] = test system: LXRa:RXRa (NR concentration 270 nM, RXRa partner concentration 90 nM)
Outline: as §1

[3] = test system: LXRa homodimer (NR concentration 270 nM)
Outline: as §1

[4] = test system: LXRb:RXRa (NR concentration 270 nM, RXRa partner concentration 90 nM)
Outline: as §1

[5] = test system: LXRb homodimer (NR concentration 270 nM)
Outline: as §1

[6] = test system: PPARa:RXRa (NR concentration 270 nM, RXRa partner concentration 90 nM)
Outline: as §1

[7] = test system: PPARg:RXRa (NR concentration 180 nM, RXRa partner concentration 90 nM)
Outline: as §1

[8] = test system: PPARg:RXRa 270nM:90nM, anti-RXR (NR concentration 270 nM, RXRa partner concentration 90 nM)
Outline: as §1

[9] = test system: PPARg:RXRa 30nM:10nM, anti-RXR (NR concentration 30 nM, RXRa partner concentration 10 nM)
Outline: as §1

[10] = test system: PPARg:RXRa 90nM:30nM, anti-RXR (NR concentration 90 nM, RXRa partner concentration 30 nM)
Outline: as §1

[11] = test system: PPARg:RXRa DBDmut IVT, anti-RXR (DBD mutation: RXRa K156A/R161A, NR concentration 270 nM, RXRa partner concentration 90 nM)
Outline: as §1

[12] = test system: PPARg:RXRa IVT, anti-PPARg (NR concentration 270 nM, RXRa partner concentration 90 nM)
Outline: as §1

[13] = test system: PPARg DBDmut:RXRa IVT, anti-PPARg (DBD mutation: PPARg1 K132A/R137A, NR concentration 270 nM, RXRa partner concentration 90 nM)
Outline: as §1

[14] = test system: PPARg DBDmut IVT, anti-PPARg (DBD mutation: PPARg1 K132A/R137A, NR concentration 270 nM)
Outline: as §1

[15] = test system: PPARg homodimer (NR concentration 180 nM)
Outline: as §1

[16] = test system: PXR:RXRa (NR concentration 270 nM, RXRa partner concentration 90 nM)
Outline: as §1

[17] = test system: PXR homodimer (NR concentration 270 nM)
Outline: as §1

[18] = test system: RARa:RXR (NR concentration 270 nM, RXRa partner concentration 90 nM)
Outline: as §1

[19] = test system: RARa homodimer (NR concentration 270 nM)
Outline: as §1

[20] = test system: RARb:RXRa (NR concentration 270 nM, RXRa partner concentration 90 nM)
Outline: as §1

Row | Sequence | PBM binding z-score [1] | PBM binding z-score [2] | PBM binding z-score [3] | PBM binding z-score [4] | PBM binding z-score [5] | PBM binding z-score [6] | PBM binding z-score [7] | PBM binding z-score [8] | PBM binding z-score [9] | PBM binding z-score [10] | PBM binding z-score [11] | PBM binding z-score [12] | PBM binding z-score [13] | PBM binding z-score [14] | PBM binding z-score [15] | PBM binding z-score [16] | PBM binding z-score [17] | PBM binding z-score [18] | PBM binding z-score [19] | PBM binding z-score [20]
1 | CAAACTAGGTCACCGGACGGTCAAAGTCCGCATG | 4.83 | 4.33 | 1.97 | 3.09 | 0.428 | 5.37 | 9.09 | 7.27 | 5.34 | 6.89 | 8.62 | 8.82 | 3.09 | 1.22 | 4.69 | 2.54 | 0.265 | 3.73 | 0.94 | 4.7
2 | ACAGACAGGTGATGAAGGTAAATCAGGCTATCAT | -0.0911 | -0.136 | -0.0858 | 0.169 | -0.557 | 0.252 | 0.707 | 0.0594 | -0.0828 | -0.0561 | -0.0404 | 0.544 | 0.329 | 0.144 | 0.185 | -0.214 | -0.0702 | 0.248 | 0.26 | 0.21
3 | ATCGAAAGGTCGAAGGTGAGGATACCCACCCGAA | 4.08 | 3.68 | 0.155 | 2.73 | 0.724 | 4.69 | 4.61 | 5.07 | 2.25 | 4.11 | 0.202 | 2.45 | 0.792 | 0.619 | 1.6 | 3.14 | 0.0224 | 4.45 | 0.541 | 3.66
4 | TCGAGTAGGTTAGTCGGGGTATTCAGCCAACATA | 0.000404 | -0.0351 | -0.315 | 0.411 | -0.451 | 0.421 | -0.245 | 0.44 | 1.24 | 0.688 | 2.12 | 1.56 | -0.225 | -0.287 | -0.0532 | -0.197 | -0.205 | 0.128 | -0.0281 | 0.0838
5 | TAGAGTAGGTTACCAATGGGGCATTCAGCTTTCT | 0.195 | 1.62 | 0.13 | 1.22 | 1.02 | 1.68 | 1.3 | 1.96 | 1.16 | 1.72 | 4.68 | 4.33 | 0.638 | 0.725 | 1.06 | 0.312 | 0.223 | 0.669 | 1.18 | 1.33
6 | GGAACGAGGGTATTCGAGTTGATAGCATGGCGAT | 0.27 | 2.1 | -0.446 | -0.313 | -1.2 | -0.309 | 0.371 | -0.244 | -0.476 | -0.646 | 0.383 | 0.201 | -0.0387 | -0.595 | -0.648 | 1.19 | -0.17 | 0.11 | -0.18 | -0.145
7 | CTCGATAGGTCGGTTGAGGTGAGTATACGGATAA | 0.692 | 0.287 | -0.389 | 0.0394 | -0.451 | 0.659 | -0.0443 | -0.187 | -0.208 | -0.177 | -0.342 | 0.362 | 0.83 | 0.287 | 0.144 | 1.21 | 0.123 | 1.11 | -0.0628 | 1.17
8 | AGTCAAAGTTCAGGACGAGGAAACGTAAAGCACG | 3.83 | 3.6 | 0.784 | 1.92 | 0.307 | 3.21 | 5.02 | 5.02 | 2.33 | 4.27 | -0.351 | 1.46 | 0.63 | 0.55 | 1.71 | 2.42 | 0.845 | 2.26 | -0.0138 | 4.25
9 | CCTGCTAGGTCATGTTCAGCTAATCTACAGTATG | 3.33 | 2.25 | 0.437 | 1.65 | 0.467 | 2.69 | 1.36 | 1.91 | 0.403 | 1.16 | 4.06 | 2.94 | -0.127 | 0.556 | 1.51 | 1.07 | -0.338 | 1.53 | -0.173 | 3.63
10 | CCAGACAGGTGAGAATGTAACTCAGCCTCGATTA | -0.153 | -0.116 | -0.13 | -0.00314 | -0.187 | 0.0169 | 0.376 | -0.212 | -0.0571 | -0.437 | 0.965 | 0.029 | -1.25 | 0.0266 | 0.565 | -0.276 | 0.0874 | -0.141 | 1.11 | 0.234
11 | ACAGACAGGTGATGAAGGTTACTCAGGCTATCAT | 0.29 | 0.278 | 0.0459 | 0.276 | -0.288 | 0.714 | 0.777 | 0.381 | 0.107 | 0.0691 | 0.431 | 0.604 | 0.785 | -0.154 | 0.281 | 0.38 | 0.162 | 0.715 | 0.502 | 0.957
12 | TATACAGGGTCAAAGGCGAGAGTACGAATGTCGA | 7.01 | 6.18 | 2.21 | 4.53 | 2.51 | 6.19 | 7.72 | 6.81 | 3.94 | 6.47 | 2.19 | 4.69 | 2.38 | 1.65 | 2.22 | 3.85 | 0.6 | 4.91 | 0.979 | 4.45
13 | CCTAGTTGGACAGGAGGTCACACACCGGATATGA | 3.17 | 3.27 | 1.86 | 3.19 | 0.666 | 4.11 | 2.52 | 2.96 | 0.938 | 2.35 | 0.493 | 2.64 | 0.73 | 0.338 | 3.06 | 4.13 | 1.32 | 4.3 | 1.71 | 3.23
14 | CGTCCAAGATCAAGGTCAGTGAAAGAGACTCGAA | 1.53 | 1.53 | 0.459 | 1.7 | -0.296 | 2.7 | 0.906 | 1.19 | 0.0233 | 0.76 | 1.25 | 1.67 | -0.223 | -0.447 | 1.25 | 1.82 | 0.628 | 2.07 | 0.651 | 3.28
15 | ATCTCTAGGTAACCAAGTGCAGTGAATGCCGAAC | -0.0336 | 0.0225 | -0.464 | -0.183 | 0.282 | -0.0554 | 0.325 | 0.259 | -0.0021 | 0.298 | 3.33 | 2.57 | 1.12 | 0.604 | -0.00797 | 0.128 | 0.228 | 0.0514 | -0.0338 | 0.281
